Reference: PubChem BioAssay (Tox21)
Records with an inconclusive call do not appear. The source made the active and inactive calls. Calls come from the whole dose curve; as a rule, active = well fitted curve in the direction sought with a large enough effect in the repeat runs; inconclusive = weak or mixed curves; inactive = no such curve, though single readings can be large; an effect the other way counts as inactive or inconclusive.

What was measured:
[1] = Human pregnane X receptor (PXR) small molecule agonists, qHTS cell viability counter screen (AID 1346977); note: nearly all actives have a fitted effect of over 50% in size; note: potency is the fitted concentration of half-maximal effect
Outline: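 HepG2 cells stably carrying the PXR-Luc reporter are cultured with 5% charcoal-stripped FBS and treated with compounds for 24hr. CellTiter-Fluor is added at 23hr and fluorescence is read after 1hr.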

[2] = Caspase-3/7 induction in HepG2 cells by small molecules, qHTS assay (AID 1346978); note: nearly all actives have a fitted effect of over 15% in size
Outline: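 Wild-type HepG2 cells (2,000/well) were settled 5 h at 37 C, 5% CO2, then exposed to compounds in DMSO for 17 h. Caspase-3/7 activity was read by luminescence 30 min after adding Caspase-Glo 3/7 reagent at room temperature.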

[3] = Caspase-3/7 induction in CHO-K1 cells by small molecules, qHTS cell viability counter screen (AID 1346979); note: nearly all actives have a fitted effect of over 35% in size; note: potency is the fitted concentration of half-maximal effect
Outline: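 Seeding: 1,500 CHO-K1 cells/well. Rest: 5hr, 37C. Treatment: compounds in DMSO, 16hr. Read: CellTiter-Fluor, 1hr, fluorescence.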

[4] = Caspase-3/7 induction in CHO-K1 cells by small molecules, qHTS assay (AID 1346980); note: nearly all actives have a fitted effect of over 15% in size
Outline: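 Wild-type cells were seeded at 1,500 per well and settled 5 hr at 37 C, 5% CO2, then exposed to DMSO-dissolved compounds for 17 hr. Caspase-Glo 3/7 reagent was added, and luminescence was read after 30min at room temperature.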

[5] = molecular target: Nuclear receptor subfamily 1 group I member 2 (Homo sapiens) (UniProt O75469); assay: Human pregnane X receptor (PXR) small molecule agonists, qHTS assay (AID 1346982); note: nearly all actives have a fitted effect of over 35% in size; note: potency is the fitted concentration of half-maximal effect
Outline: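 HepG2 PXR-Luc reporter line, 5% charcoal-stripped FBS; 5 hr pre-incubation, compound (DMSO) 24 hr at 37 C/5% CO2; ONE-Glo 30 min RT; luminescence read-out.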

[6] = molecular target: Cytochrome P450 2D6 (Homo sapiens) (UniProt P10635); assay: Cytochrome P450 Family 2 Subfamily D Member 6 (CYP2D6) small molecule antagonists: luciferase reporter qHTS assay (AID 1671196); note: nearly all actives have a fitted effect of over 50% in size; note: potency is the fitted concentration of half-maximal effect; for activity change, negative = inhibition: series mostly up to about 120 µM
Outline: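 Luminogenic proluciferin substrate, CYP2D6 enzyme; 10 min RT preincubation with compound, NADPH regeneration system added, 1 h RT. Stop/detection reagent, 20 min RT, luminescence read (RLU). Signal proportional to CYP activity.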

[7] = molecular target: Cytochrome P450 2C19 (Homo sapiens) (UniProt P33261); assay: Cytochrome P450 Family 2 Subfamily C Member 19 (CYP2C19) small molecule antagonists: luciferase reporter qHTS assay (AID 1671197); note: nearly all actives have a fitted effect of over 65% in size; note: potency is the fitted concentration of half-maximal effect; for activity change, negative = inhibition: series mostly up to about 120 µM
Outline: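 Light output is proportional to CYP2C19 activity: proluciferin substrate is converted to luciferin, then detected by a luciferin detection reagent that also stops the 1 h, 37C NADPH-driven reaction. Ketoconazole serves as positive control.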

[8] = molecular target: Cytochrome P450 1A2 (Homo sapiens) (UniProt P05177); assay: Cytochrome P450 Family 1 Subfamily A Member 2 (CYP1A2) small molecule antagonists: luciferase reporter qHTS assay (AID 1671199); note: nearly all actives have a fitted effect of over 50% in size; note: potency is the fitted concentration of half-maximal effect; for activity change, negative = inhibition: series mostly up to about 120 µM
Outline: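 Luminescence readout (relative luminescence units) after luciferin detection reagent, 20 min RT. Preceded by 1 h room-temperature CYP1A2 reaction with NADPH regeneration solution following 10 min compound preincubation with enzyme and proluciferin substrate. Furafylline positive control.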

[9] = molecular target: Voltage-gated inwardly rectifying potassium channel KCNH2 (Homo sapiens) (UniProt Q12809); assay: Human Ether-a-go-go-Related Gene (hERG) channel small molecule antagonists: fluorescence cell-based qHTS assay (AID 1671200);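 note: hERG-expressing U2OS cells given a thallium stimulus after FluxOR II dye loading; series mostly up to about 77 µM; nearly all actives have a fitted effect of over 50% in size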
Outline: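 First, 1000 cells per well are seeded and cultured overnight at 37 C. Next, FluxOR II dye is loaded for 1 h at room temperature, protected from light. After 10 more minutes, stimulus is added and fluorescence is read.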

[10] = molecular target: Cytochrome P450 3A4 (Homo sapiens) (UniProt P08684); assay: Cytochrome P450 Family 3 Subfamily A Member 4 (CYP3A4) small molecule antagonists: luciferase reporter qHTS assay (AID 1671201)
Outline: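 Enzyme and proluciferin substrate are mixed with test chemicals for 10 min, then NADPH regeneration system drives turnover for 1 h at room temperature. A detection reagent halts the reaction; luminescence after 20 min gives relative activity.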

[11] = Caspase-3/7 induction in HepG2 cells by small molecules, qHTS cell viability counter screen (AID 1346981); note: nearly all actives have a fitted effect of over 30% in size; note: potency is the fitted concentration of half-maximal effect; for activity change, negative = cytotoxicity: series mostly up to about 92 µM
Outline: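 Fluorescence read-out of live-cell protease activity (CellTiter-Fluor) after 1 hr with reagent. This was measured in the same wells as the caspase-3/7 luminescence, on HepG2 cells exposed to DMSO-dissolved compounds for 16 hr at 37 C.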

[12] = molecular target: Cytochrome P450 2C9 (Homo sapiens) (UniProt P11712); assay: Cytochrome P450 Family 2 Subfamily C Member 9 (CYP2C9) small molecule antagonists: luciferase reporter qHTS assay (AID 1671198); note: nearly all actives have a fitted effect of over 50% in size; note: potency is the fitted concentration of half-maximal effect; for activity change, negative = inhibition: series mostly up to about 120 µM
Outline: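 CYP2C9 activity was measured with a P450-Glo proluciferin substrate. Enzyme–substrate mix was held with compound for 10 min at room temperature, then NADPH regeneration solution was added for 1 h at 37C. Luciferin product was read as luminescence.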

[13] = molecular target: Nuclear receptor subfamily 1 group I member 2 (Rattus norvegicus) (UniProt Q9R1A7); assay: Rat pregnane X receptor (rPXR) activation by small molecules, qHTS assay (AID 1346983); details: rPXR luciferase reporter cells, One-Glo luminescence, 24 h; hits give high values; note: nearly all actives have a fitted effect of over 20% in size
Outline: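 Cell-based rPXR luciferase reporter assay, 2,000 cells per well, rested 5hr at 37 C before compound addition in DMSO, then 24 hr at 37 C. One-Glo reagent was added and luminescence read after 30 min at room temperature.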

[14] = molecular target: Nuclear receptor subfamily 1 group I member 2 (Homo sapiens) (UniProt O75469); assay: CYP3A4 induction through human pregnane X receptor (PXR) by small molecules, qHTS assay (AID 1346984); note: nearly all actives have a fitted effect of over 40% in size
Outline: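 HepG2-derived DPX-2 line carrying PXR plus a CYP3A4-promoter luciferase reporter; cells plated 5 hr, compound-exposed 24 hr at 37C. CYP3A4 activity probed with 3uM (final) Luciferin-IPA for 3hr, then luciferase read after One-Glo.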

[15] = molecular target: Nuclear receptor subfamily 1 group I member 2 (Homo sapiens) (UniProt O75469); assay: Human pregnane X receptor (PXR) activation by small molecules, qHTS assay (AID 1346985); note: nearly all actives have a fitted effect of over 40% in size
Outline: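 DPX-2 cells (HepG2 co-transfected with a PXR response element and a CYP3A4-promoter luciferase construct) were seeded at 2,000 per well, rested 5 hr at 37C, then exposed to DMSO-dissolved compounds for 24 hr. Activation was read as luciferase luminescence.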
% is set by controls: 0 for no effect and ±100 for the full control effect.

Chain of Cytochrome P450 2D6 (Homo sapiens) (P10635 whole entry, looked up): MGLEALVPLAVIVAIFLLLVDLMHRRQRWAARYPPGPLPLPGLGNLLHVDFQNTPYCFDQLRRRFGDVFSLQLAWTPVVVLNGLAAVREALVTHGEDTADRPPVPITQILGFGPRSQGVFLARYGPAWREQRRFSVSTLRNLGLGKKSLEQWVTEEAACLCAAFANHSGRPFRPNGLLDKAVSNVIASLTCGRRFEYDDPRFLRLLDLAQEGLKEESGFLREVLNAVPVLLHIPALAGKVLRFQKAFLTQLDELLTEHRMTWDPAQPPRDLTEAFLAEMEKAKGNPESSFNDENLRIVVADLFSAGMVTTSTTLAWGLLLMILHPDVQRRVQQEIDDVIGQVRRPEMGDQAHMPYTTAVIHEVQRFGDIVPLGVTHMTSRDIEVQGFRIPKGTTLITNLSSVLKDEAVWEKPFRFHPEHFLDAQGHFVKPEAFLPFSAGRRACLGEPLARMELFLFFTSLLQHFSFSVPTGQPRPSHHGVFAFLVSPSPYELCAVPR
Chain of Cytochrome P450 2C9 (Homo sapiens) (P11712 whole entry, looked up): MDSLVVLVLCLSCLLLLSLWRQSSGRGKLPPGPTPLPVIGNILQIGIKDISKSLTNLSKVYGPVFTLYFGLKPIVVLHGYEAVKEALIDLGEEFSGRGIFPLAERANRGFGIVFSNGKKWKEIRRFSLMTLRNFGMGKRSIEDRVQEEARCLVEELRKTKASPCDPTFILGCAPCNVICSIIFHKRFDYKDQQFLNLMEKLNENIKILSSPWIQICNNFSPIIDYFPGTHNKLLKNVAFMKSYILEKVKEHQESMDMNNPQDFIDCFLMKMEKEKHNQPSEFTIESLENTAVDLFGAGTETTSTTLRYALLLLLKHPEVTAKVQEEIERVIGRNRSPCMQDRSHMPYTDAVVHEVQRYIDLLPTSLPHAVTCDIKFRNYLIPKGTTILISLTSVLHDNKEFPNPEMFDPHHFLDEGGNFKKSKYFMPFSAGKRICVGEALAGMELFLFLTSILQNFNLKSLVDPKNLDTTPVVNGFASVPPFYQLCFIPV
Chain of Cytochrome P450 1A2 (Homo sapiens) (P05177 whole entry, looked up): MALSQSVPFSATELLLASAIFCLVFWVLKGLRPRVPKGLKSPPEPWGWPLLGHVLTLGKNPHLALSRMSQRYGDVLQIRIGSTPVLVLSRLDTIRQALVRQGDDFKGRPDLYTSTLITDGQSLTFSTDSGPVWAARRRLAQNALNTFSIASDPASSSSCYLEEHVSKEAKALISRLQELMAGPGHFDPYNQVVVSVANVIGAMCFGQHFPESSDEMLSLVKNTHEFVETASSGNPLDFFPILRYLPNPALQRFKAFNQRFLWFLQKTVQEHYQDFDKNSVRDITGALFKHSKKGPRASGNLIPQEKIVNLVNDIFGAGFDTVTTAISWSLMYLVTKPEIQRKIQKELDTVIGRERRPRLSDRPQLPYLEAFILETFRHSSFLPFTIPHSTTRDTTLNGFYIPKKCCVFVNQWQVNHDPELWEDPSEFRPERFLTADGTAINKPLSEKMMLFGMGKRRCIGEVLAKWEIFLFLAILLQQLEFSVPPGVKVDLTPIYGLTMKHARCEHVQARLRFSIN
Chain of Cytochrome P450 3A4 (Homo sapiens) (P08684 whole entry, looked up): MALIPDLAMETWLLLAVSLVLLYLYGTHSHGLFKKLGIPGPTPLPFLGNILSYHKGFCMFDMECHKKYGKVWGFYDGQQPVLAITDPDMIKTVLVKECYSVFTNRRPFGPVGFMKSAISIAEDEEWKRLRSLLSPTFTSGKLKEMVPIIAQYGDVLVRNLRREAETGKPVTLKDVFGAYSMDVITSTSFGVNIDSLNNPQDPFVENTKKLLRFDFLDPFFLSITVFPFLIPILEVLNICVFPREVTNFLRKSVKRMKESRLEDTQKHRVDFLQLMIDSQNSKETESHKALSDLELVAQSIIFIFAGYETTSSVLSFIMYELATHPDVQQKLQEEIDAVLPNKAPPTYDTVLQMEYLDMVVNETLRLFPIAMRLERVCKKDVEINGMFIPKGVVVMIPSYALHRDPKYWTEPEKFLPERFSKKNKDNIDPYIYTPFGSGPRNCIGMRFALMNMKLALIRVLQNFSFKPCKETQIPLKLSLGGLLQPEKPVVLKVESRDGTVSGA
Chain of Nuclear receptor subfamily 1 group I member 2 (Rattus norvegicus) (Q9R1A7 whole entry, looked up): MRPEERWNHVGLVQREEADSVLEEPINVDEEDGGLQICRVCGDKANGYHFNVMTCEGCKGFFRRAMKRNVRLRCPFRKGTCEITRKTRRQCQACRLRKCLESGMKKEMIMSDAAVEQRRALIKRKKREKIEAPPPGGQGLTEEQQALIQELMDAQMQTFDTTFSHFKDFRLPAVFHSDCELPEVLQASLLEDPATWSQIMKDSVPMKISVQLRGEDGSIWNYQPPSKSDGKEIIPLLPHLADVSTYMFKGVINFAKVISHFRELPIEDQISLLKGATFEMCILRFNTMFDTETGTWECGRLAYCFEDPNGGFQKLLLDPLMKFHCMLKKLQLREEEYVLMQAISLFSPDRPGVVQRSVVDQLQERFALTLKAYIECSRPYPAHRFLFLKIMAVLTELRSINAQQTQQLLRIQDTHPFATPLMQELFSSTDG
Chain of Voltage-gated inwardly rectifying potassium channel KCNH2 (Homo sapiens) (Q12809 whole entry, looked up): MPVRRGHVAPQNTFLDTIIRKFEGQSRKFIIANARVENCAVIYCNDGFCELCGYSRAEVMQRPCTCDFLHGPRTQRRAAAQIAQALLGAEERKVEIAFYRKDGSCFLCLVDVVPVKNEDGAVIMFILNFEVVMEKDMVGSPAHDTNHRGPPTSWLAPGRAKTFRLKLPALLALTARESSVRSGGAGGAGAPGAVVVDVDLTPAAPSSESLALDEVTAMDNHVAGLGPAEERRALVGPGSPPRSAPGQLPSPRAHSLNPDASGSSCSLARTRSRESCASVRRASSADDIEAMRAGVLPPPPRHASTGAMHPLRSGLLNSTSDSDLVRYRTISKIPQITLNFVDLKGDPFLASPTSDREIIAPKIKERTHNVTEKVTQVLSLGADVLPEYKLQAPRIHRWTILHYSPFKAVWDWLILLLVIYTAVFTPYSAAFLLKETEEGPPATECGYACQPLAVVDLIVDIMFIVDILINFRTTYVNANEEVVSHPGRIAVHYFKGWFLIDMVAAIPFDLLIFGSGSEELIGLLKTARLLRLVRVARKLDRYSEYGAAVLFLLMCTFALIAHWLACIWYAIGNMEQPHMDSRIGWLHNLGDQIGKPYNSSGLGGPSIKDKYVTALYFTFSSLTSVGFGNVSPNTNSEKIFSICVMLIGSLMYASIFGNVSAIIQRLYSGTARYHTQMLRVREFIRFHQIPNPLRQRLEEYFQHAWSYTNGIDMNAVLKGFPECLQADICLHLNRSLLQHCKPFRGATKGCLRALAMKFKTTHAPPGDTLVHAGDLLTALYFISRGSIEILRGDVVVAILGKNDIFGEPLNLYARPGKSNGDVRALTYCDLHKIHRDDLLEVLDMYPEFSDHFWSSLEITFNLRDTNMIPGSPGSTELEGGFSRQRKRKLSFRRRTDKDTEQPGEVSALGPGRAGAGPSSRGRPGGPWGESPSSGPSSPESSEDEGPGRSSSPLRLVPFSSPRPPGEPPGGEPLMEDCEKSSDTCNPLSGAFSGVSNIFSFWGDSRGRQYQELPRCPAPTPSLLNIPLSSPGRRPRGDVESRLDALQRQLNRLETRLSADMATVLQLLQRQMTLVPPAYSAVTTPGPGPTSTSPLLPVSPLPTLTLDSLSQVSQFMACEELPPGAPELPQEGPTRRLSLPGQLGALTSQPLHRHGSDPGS
Chain of Nuclear receptor subfamily 1 group I member 2 (Homo sapiens) (O75469 whole entry, looked up): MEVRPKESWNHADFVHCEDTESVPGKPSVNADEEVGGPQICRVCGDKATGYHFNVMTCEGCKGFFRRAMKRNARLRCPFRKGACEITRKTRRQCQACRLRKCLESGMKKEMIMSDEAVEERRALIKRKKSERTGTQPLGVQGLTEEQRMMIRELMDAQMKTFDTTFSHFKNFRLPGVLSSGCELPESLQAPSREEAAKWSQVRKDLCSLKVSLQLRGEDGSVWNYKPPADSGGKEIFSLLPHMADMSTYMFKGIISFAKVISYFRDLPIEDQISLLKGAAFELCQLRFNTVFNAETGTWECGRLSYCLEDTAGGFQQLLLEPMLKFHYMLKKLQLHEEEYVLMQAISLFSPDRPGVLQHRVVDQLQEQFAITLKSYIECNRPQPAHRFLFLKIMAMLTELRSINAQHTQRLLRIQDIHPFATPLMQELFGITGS
Chain of Cytochrome P450 2C19 (Homo sapiens) (P33261 whole entry, looked up): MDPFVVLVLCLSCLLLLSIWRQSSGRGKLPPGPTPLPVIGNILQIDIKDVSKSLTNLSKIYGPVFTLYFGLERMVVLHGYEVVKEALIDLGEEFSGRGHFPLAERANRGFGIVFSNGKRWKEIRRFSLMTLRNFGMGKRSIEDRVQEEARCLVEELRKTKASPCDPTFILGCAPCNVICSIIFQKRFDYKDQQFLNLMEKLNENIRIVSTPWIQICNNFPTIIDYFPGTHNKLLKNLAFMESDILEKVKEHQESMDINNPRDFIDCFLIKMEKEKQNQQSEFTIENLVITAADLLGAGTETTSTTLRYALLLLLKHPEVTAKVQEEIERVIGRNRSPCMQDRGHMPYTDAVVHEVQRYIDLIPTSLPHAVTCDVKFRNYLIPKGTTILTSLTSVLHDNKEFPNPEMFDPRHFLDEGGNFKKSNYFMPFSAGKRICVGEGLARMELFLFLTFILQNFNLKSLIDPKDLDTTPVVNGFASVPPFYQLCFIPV

CN1C(C)(C)CCCC1(C)C
active: Potency [6] 2.45 µM
inactive: Potency [1] | Potency [2] | Potency [3] | outcome [4] | Potency [5] | Potency [7] | Potency [8] | Potency [9] | Potency [10]

CC(C)(C)c1n[nH]c(=S)n(N)c1=O
inactive: Potency [1] | Potency [2] | Potency [3] | outcome [4] | Potency [11] | Potency [6] | Potency [9] | Potency [10]

CCCC/C=C\CCCCCCCCCC=O
inactive: Potency [1] | Potency [2] | Potency [3] | outcome [4] | Potency [11] | Potency [6] | Potency [8] | Potency [10]

CCCOC(OCCC)OCCC
inactive: Potency [1] | Potency [2] | Potency [3] | outcome [4] | Potency [5] | Potency [6] | Potency [7] | Potency [12] | Potency [10]

CC(S)C(=O)NCC(=O)O (stereo not given)
inactive: Potency [1] | Potency [2] | Potency [3] | outcome [4] | Potency [5] | max activation [13] -1.79% | Potency [14] | Potency [15] | Potency [6] | Potency [7] | Potency [12] | Potency [8] | Potency [9] | Potency [10]

CCCCCOC(=O)CCC
inactive: Potency [1] | Potency [2] | Potency [3] | outcome [4] | Potency [5] | Potency [6] | Potency [7] | Potency [12] | Potency [8] | Potency [9] | Potency [10]

COc1ccc2c(c1)C(=O)N(CCc1ccc(S(=O)(=O)NC(=O)NC3CCCCC3)cc1)C(=O)C2(C)C
inactive: Potency [1] | Potency [2] | Potency [3] | outcome [4] | Potency [11] | max activation [13] -1.03% | Potency [6] | Potency [7] | Potency [9]
active: Potency [12] 13.8 µM

Nc1ccc2cc(S(=O)(=O)O)cc(O)c2c1
inactive: Potency [2] | outcome [4] | Potency [9] | Potency [10]
active: Potency [1] 54.2 µM | Potency [3] 54.2 µM | Potency [11] 60.8 µM | Potency [6] 44.5 µM | Potency [7] 22.3 µM

Nc1ncnc(Nc2ccccc2)n1
inactive: Potency [1] | Potency [2] | Potency [3] | outcome [4] | Potency [11] | max activation [13] 2.76% | Potency [14] | Potency [15] | Potency [7] | Potency [12] | Potency [9] | Potency [10]

C=C(C)C(=O)OCCNC(C)(C)C
inactive: Potency [1] | Potency [2] | Potency [3] | outcome [4] | Potency [11] | Potency [6] | Potency [9] | Potency [10]
active: Potency [7] 70.9 µM | Potency [8] 35.5 µM

CCCCCCCCCCl
inactive: Potency [1] | Potency [2] | Potency [3] | outcome [4] | Potency [5] | Potency [12] | Potency [9] | Potency [10]
active: Potency [6] 40.3 µM

Cc1cc(C(C)(C)C)c(O)c(C)c1CC1=NCCN1
active: Potency [6] 1.55 µM
inactive: Potency [1] | Potency [2] | Potency [3] | outcome [4] | Potency [5] | Potency [7] | Potency [8] | Potency [10]

C=CCCCCCCCCCCCC
inactive: Potency [1] | Potency [2] | Potency [3] | outcome [4] | Potency [11] | Potency [6] | Potency [7] | Potency [12] | Potency [8] | Potency [9] | Potency [10]

O=C(Nc1ccc(Cl)c(Cl)c1)C1CC1
active: Potency [5] 29.8 µM | Potency [7] 11 µM | Potency [12] 30.9 µM | Potency [8] 0.456 µM
inactive: Potency [1] | Potency [2] | outcome [4] | Potency [11] | max activation [13] -0.7% | Potency [14] | Potency [6]

CCCCCCCCCC(C)=O
inactive: Potency [1] | Potency [2] | Potency [3] | outcome [4] | Potency [5] | Potency [7] | Potency [12]

COCCOC(=O)C1=C(C)NC(C)=C(C(=O)OC(C)C)C1c1cccc([N+](=O)[O-])c1 (stereo not given)
inactive: Potency [1] | Potency [2] | outcome [4] | Potency [9]
active: Potency [3] 21.1 µM

O=P(O)(O)OP(=O)(O)O
inactive: Potency [1] | Potency [2] | Potency [3] | outcome [4] | max activation [13] 1.84% | Potency [9]

CN1CCN(CC(=O)N2c3ccccc3C(=O)Nc3cccnc32)CC1
inactive: activity change, negative = cytotoxicity [1] 5.67% [at 8.39 µM] | caspase activation [2] -1.35% [at 8.39 µM] | caspase-3/7 activation [4] 0.448% [at 8.39 µM] | activity change, negative = cytotoxicity [11] -1.47% [at 8.39 µM] | activation [5] -11.1% [at 8.39 µM] | activity change, negative = inhibition [6] -4.49% [at 10.5 µM] | activity change, negative = inhibition [7] 8.9% [at 10.5 µM] | activity change, negative = inhibition [12] 2.89% [at 10.5 µM] | activity change, negative = inhibition [8] 13.2% [at 10.5 µM] | activity change, negative = inhibition [9] -0.112% [at 6.97 µM]

COc1cc2c(cc1OC)C(=O)CC2
inactive: Potency [1] | Potency [2] | outcome [4] | Potency [11] | Potency [5] | Potency [6] | Potency [7] | Potency [9] | Potency [10]
active: Potency [8] 27.5 µM

Cc1[nH]cnc1-c1ccc(Cl)cc1
inactive: Potency [1] | Potency [2] | Potency [3] | outcome [4] | Potency [9]
active: Potency [6] 13.8 µM | Potency [7] 15.5 µM | Potency [12] 15.5 µM

O=C(CS(=O)Cc1ccco1)NC/C=C\COc1cc(CN2CCCCC2)ccn1 (stereo not given)
inactive: Potency [1] | Potency [2] | Potency [3] | outcome [4] | max activation [13] -0.727% | Potency [14] | Potency [15] | Potency [7] | Potency [8] | Potency [9] | Potency [10]

COc1cc(NS(=O)(=O)c2ccc(N)cc2)nc(OC)n1
inactive: Potency [1] | Potency [2] | outcome [4] | Potency [11] | Potency [5] | max activation [13] -2.35% | Potency [14] | Potency [15] | Potency [6] | Potency [7] | Potency [8] | Potency [10]

CC/C=C\CC1=C(C)CCC1=O
active: Potency [7] 63.3 µM | Potency [8] 31.7 µM
inactive: Potency [1] | Potency [2] | Potency [3] | outcome [4] | Potency [6] | Potency [12] | Potency [9] | Potency [10]
